Assay results as given in the supplement of paper PMC11732987, “Enantioselective OTUD7B fragment discovery through chemoproteomics screening and high-throughput optimisation” (Communications Chemistry, 2025).

compound: OC1CN(Cc2sccc12)C(=O)CCl; experiment: log2 ratio of Biotin-Ahx-Ub-VS probe labelling (compound/DMSO); higher = less target engagement, active = hit call of the paper (q ≤ 0.05, log2 ratio ≤ -1); details: compound concentration: 50uM; treatment time: 3 h
Method: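 Round 2 competitive ABPP in HEK293T lysate. Purified HTC-D2B compounds were tested at 50 and 200 µM for 3 h, followed by Biotin-Ahx-Ub-VS enrichment and diaPASEF LC-MS/MS. Values are the average log2 ratio (compound/DMSO) from an unpaired t-test (n=3 treated, n=26 DMSO).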

UniProt Q9H9J4, sequence (Q9H9J4 whole entry): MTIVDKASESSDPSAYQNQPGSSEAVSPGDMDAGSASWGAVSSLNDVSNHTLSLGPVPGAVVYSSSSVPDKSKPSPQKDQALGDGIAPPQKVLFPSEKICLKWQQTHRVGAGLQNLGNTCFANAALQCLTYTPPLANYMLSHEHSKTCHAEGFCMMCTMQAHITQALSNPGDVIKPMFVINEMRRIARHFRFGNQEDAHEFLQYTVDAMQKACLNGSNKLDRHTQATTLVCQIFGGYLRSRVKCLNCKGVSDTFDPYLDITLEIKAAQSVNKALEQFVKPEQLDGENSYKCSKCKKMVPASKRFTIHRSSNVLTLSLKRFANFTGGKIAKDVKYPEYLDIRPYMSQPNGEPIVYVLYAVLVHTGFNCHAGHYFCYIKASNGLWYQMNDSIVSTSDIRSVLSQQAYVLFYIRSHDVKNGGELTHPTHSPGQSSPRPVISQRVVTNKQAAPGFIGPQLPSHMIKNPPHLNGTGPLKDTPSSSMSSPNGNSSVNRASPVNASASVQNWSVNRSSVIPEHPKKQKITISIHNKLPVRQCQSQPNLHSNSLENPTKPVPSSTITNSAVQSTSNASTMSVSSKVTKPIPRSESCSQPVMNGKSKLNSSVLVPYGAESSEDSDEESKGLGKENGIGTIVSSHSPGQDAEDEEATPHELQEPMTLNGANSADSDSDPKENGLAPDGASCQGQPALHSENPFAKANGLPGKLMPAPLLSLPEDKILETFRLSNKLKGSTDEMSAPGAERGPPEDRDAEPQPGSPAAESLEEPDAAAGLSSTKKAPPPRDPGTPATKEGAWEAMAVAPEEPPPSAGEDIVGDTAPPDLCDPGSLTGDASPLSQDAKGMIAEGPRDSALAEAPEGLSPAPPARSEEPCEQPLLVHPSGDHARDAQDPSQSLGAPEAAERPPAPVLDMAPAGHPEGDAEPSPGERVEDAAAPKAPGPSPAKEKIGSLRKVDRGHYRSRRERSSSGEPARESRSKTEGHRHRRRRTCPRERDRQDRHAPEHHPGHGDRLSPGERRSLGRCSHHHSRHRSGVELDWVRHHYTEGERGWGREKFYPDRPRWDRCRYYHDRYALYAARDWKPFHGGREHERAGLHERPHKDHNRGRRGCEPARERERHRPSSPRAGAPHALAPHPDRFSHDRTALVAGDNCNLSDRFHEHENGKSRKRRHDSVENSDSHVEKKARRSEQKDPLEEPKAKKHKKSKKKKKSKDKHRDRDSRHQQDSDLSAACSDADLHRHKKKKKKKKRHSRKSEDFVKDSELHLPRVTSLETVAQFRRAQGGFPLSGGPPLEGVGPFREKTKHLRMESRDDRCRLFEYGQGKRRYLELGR
UniProt Q5VVQ6, sequence (Q5VVQ6 whole entry): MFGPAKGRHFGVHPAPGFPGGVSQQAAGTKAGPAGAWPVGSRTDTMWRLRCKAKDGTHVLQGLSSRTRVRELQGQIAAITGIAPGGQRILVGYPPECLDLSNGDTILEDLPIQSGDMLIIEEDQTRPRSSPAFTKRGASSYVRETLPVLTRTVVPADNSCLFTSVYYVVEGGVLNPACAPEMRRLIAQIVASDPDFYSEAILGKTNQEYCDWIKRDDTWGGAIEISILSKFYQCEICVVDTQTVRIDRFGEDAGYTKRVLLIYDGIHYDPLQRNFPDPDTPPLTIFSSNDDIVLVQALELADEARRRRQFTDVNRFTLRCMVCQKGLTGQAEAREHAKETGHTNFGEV
UniProt P62068, sequence (P62068 whole entry): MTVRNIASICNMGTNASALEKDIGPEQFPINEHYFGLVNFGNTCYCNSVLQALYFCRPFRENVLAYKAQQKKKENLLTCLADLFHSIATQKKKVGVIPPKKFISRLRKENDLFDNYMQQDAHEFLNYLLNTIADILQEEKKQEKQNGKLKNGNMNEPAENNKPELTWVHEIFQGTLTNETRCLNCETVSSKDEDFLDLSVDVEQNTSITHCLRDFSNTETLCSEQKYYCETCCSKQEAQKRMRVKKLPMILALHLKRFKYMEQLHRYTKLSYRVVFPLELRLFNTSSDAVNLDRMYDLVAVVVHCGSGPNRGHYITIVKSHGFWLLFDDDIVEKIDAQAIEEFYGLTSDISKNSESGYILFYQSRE
UniProt Q86UV5, sequence (Q86UV5 whole entry): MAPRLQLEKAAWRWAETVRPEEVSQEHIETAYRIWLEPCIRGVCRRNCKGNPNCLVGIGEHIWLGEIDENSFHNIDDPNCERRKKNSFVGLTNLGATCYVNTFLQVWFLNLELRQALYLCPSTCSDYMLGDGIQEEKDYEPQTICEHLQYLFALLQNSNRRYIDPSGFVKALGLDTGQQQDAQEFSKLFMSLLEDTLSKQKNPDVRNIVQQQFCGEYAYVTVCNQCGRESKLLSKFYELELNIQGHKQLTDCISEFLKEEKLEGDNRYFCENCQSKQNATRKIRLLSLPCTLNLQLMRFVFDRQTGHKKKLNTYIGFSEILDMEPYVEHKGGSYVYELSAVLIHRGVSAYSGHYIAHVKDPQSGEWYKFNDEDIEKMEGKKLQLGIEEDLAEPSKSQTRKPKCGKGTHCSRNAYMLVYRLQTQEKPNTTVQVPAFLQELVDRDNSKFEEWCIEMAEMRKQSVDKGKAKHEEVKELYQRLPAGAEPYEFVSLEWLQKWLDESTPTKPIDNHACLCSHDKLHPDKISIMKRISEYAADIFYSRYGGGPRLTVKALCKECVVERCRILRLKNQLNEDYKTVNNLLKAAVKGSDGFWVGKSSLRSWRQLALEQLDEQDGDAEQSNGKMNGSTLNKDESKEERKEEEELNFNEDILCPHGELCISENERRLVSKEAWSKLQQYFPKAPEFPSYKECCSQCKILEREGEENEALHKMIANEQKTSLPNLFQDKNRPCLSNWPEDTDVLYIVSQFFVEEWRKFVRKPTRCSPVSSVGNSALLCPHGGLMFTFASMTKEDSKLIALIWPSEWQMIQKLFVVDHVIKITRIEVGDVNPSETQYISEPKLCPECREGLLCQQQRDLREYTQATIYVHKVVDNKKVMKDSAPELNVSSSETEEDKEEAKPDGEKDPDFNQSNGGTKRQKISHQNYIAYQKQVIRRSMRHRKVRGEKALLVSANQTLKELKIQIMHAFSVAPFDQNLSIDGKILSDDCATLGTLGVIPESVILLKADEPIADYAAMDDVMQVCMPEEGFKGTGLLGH
UniProt O00487, sequence (O00487 whole entry): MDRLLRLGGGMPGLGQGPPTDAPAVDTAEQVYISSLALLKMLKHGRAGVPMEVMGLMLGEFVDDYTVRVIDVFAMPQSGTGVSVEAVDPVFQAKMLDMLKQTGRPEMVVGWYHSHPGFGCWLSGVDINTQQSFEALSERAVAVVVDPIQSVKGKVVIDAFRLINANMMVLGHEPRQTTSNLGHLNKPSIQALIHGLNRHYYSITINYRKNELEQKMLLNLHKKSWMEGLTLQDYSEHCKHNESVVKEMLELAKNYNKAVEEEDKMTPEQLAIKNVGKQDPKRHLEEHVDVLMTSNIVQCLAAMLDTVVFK
UniProt Q53GS9, sequence (Q53GS9 whole entry): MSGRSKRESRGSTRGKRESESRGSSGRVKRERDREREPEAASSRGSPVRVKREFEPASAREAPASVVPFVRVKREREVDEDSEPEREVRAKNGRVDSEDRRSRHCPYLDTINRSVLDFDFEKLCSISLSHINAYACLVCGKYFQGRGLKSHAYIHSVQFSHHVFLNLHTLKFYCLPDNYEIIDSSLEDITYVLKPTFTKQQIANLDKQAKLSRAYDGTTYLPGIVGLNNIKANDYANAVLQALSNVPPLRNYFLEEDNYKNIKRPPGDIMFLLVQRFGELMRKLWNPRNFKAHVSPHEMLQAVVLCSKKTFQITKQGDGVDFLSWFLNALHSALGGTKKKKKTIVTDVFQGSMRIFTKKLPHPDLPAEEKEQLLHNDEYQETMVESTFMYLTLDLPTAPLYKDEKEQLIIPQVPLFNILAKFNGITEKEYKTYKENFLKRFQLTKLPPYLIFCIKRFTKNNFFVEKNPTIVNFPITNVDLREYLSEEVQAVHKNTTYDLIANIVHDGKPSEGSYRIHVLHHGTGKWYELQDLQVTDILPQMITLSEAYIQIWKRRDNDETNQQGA
UniProt Q9Y5K5, sequence (Q9Y5K5 whole entry): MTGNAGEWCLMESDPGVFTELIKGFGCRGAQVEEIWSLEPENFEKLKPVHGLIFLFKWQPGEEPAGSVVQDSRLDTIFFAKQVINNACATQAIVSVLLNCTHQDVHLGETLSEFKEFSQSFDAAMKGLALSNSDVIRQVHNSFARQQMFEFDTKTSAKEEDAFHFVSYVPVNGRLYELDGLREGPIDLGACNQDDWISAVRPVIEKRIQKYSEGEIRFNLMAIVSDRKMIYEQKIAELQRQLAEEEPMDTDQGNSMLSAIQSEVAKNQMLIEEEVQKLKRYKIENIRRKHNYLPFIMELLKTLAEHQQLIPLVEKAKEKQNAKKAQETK

log2 ratio of Biotin-Ahx-Ub-VS probe labelling, inactive:
ALG13 (UniProt Q9NP73) 0.00409
UniProt O00487 0.0337
USP39 (UniProt Q53GS9) -0.0158
USP46 (UniProt P62068) -0.289
UCHL5 (UniProt Q9Y5K5) -0.2
USP48 (UniProt Q86UV5) -0.157
YOD1 (UniProt Q5VVQ6) -0.198
USP42 (UniProt Q9H9J4) -0.224

same assay, conditions: compound concentration: 200uM; treatment time: 3 h

log2 ratio of Biotin-Ahx-Ub-VS probe labelling, inactive:
ALG13 (UniProt Q9NP73) -0.0817
UniProt O00487 -0.128
USP39 (UniProt Q53GS9) 0.0541
USP46 (UniProt P62068) -0.565
UCHL5 (UniProt Q9Y5K5) -0.0949
USP48 (UniProt Q86UV5) -0.225
YOD1 (UniProt Q5VVQ6) -0.139
USP42 (UniProt Q9H9J4) 0.0756
